Assay outcomes deposited in PubChem by National Center for Advancing Translational Sciences (NCATS).
This is a sample that favours compounds with a hit; in the whole collection about 2.4% have one here.
D2 PAM-1 – D2 dopamine receptor (human) potentiation | HEK293 T-REx D2, calcium flux, EC20 dopamine potentiation | potentiation, % at 10 µM | 340,000 tested, 0.34% active | AID 485347;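 active = potentiation over 3 SD above the plate norm, cut at about 30% in these data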; note: 0% is about no effect
Target sequence (P14416 whole entry, looked up): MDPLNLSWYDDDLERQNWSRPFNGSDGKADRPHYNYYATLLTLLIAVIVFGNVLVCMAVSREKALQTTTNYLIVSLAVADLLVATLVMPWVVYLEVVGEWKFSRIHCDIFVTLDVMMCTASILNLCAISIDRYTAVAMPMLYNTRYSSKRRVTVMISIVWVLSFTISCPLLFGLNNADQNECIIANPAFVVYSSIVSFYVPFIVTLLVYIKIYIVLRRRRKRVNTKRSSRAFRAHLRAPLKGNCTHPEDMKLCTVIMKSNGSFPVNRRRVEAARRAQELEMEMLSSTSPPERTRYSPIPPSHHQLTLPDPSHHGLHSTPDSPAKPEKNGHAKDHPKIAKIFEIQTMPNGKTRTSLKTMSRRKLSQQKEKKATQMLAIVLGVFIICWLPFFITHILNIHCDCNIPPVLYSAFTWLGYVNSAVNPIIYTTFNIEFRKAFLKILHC
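Potentiation of an EC20 dopamine calcium response measured kinetically over 180 s, after a preceding 180 s compound-only read flagging agonists. Cells: inducible Hek293 Trex D2 line, 4000/well, cultured overnight at 30 C before dye loading.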
D2 antag – antagonizes the human D2 dopamine receptor. 340,000 tested, 2% active. AID 485344. HEK293 TREx D2 cells, calcium flux, dopamine EC80. inhibition, % at 10 µM. P14416; in the data active = inhibition above about 30%; inactive = below that, where a call was filed; note: 0% is about no effect
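Calcium flux kinetic readout in an inducible HEK293 TREx D2 line plated overnight at 30 C. After 180 s compound exposure, an EC80 dopamine challenge follows with another 180 s kinetic read to detect antagonism.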
D2 ag-1 – D2 dopamine receptor (human) agonism | P14416 | HEK293 T-REx D2 cells, calcium flux agonist mode | activation, % at 2 µM | 340,000 tested, 0.53% active;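 active = activation over 3 SD above normal in the single-dose calcium agonist read, cut at about 30% in these data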; note: 0% is about no effect
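Agonism scored from kinetic calcium signal (1 read/sec, 180 s) following compound pin transfer, after a 10 s baseline. Cells: HEK293 Trex line expressing inducible D2 receptor coupled to calcium, dye-loaded after overnight culture at 30 C.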
D2 ag-2 – human D2 receptor agonism in beta-arrestin assay | 360,000 tested, 0.084% active | DiscoveRx PathHunter D2 beta-arrestin, luminescence, 90 min; 100% = 57 uM dopamine signal | P14416 | activation, % (test concentration not listed) | AID 624465; in the data active = activation above about 40%; inconclusive = between about 15% and that limit
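Agonist mode: compounds alone added to overnight-plated D2 PathHunter cells for 90 min at 37 C, with 57 uM final dopamine (EC100) defining full response. Beta-arrestin recruitment detected by chemiluminescent reagent, read after 1 h at ambient temperature.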
D2 PAM-2 – positive allosteric modulators of human D2 dopamine receptor | P14416 | DiscoveRx D2 beta-arrestin cells, luminescence, 90 min; 100% = 57 uM dopamine signal | potentiation, % (concentration not given with the values) | 360,000 tested, 0.23% active; in the data active = potentiation above about 50%; inconclusive = mostly about 30% to 49%
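D2 cells co-treated with compound plus 50 nM dopamine (EC20) for 90 min at 37 deg C to detect potentiation. Beta-arrestin recruitment was read as enzyme-fragment luminescence after 1 h at ambient temperature. Full response was set by 57 uM dopamine.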
The depositor's hits bear a star; ? = inconclusive; . = not tested or not shown.

SMILES	D2 PAM-1	D2 antag	D2 ag-1	D2 ag-2	D2 PAM-2
O=[N+]([O-])c1cc(-n2cnnn2)ccc1N1CCC(Cc2ccccc2)CC1	-11.5	31.9*	-0.2	1.9	9.3
Cc1cc2nc(-c3ccc(OCc4ccccc4F)cc3)cc(C(F)(F)F)n2n1	-5.7	.	0.3	.	.
CC1CCN(CCOc2ccc(OCc3ccccc3)cc2)CC1	-36.5	30.9*	2.0	-10.5	-33.9
CCOc1ccc(OCC)c(NC(=O)c2nnn(CC(=O)Nc3ccc(C)cc3C)c2N)c1	-6.4	.	0.0	.	.
Cc1cccc(N2CCN(C(=O)C3CCN(S(=O)(=O)c4c(C)noc4/C=C/c4ccccc4F)CC3)CC2C)c1 (stereo unspecified)	6.0	.	-0.6	.	.
O=C(c1cc2ccccc2o1)N1CCN(C/C=C/c2ccccc2)CC1	-32.6	77.0*	-1.6	-3.0	-35.8
CC(C)(C)OC(=O)N1CCNc2ccccc2C1	-4.1	30.5*	1.2	-4.3	-36.3
CCOc1ccc(N(CC)S(=O)(=O)N2CCCC(C(=O)Nc3ccc(NC(C)=O)cc3)C2)cc1 (stereo unspecified)	1.2	.	1.2	.	.
CCOC(=O)CSc1nc(C)nc2c1sc1nc(C)c(C(C)=O)c(-c3ccc(OC)cc3)c12	5.1	39.6*	3.4	-1.5	-9.1
Cc1c(Cl)cccc1N1CCn2c1nc1c2c(=O)n(CC(=O)O)c(=O)n1C	-11.8	.	0.4	.	.
CN1CCc2ccccc2Cc2[nH]c3ccccc3c2CC1	-18.3	72.0*	0.8	-2.0	-31.1
CCc1ccc(NC(=O)COC(=O)c2nc3nc(C)cc(C)n3n2)cc1	37.3*	40.6*	-0.2	0.5	-10.6
Cc1nc(=O)c(-c2ccccc2)c(C)n1-c1cccc(C(=O)O)c1	-7.5	31.3*	0.0	-1.9	5.8
c1ccc(CNc2ccccn2)cc1	-2.0	-6.4	0.0	0.9	-14.0
Cc1cccc(CSCCNC(=O)CSCc2ccc([N+](=O)[O-])cc2)c1	-4.1	-13.7	-0.1	0.4	-21.0
COc1ccc(Cl)cc1NC(=O)c1cc(S(=O)(=O)N(C)Cc2ccccc2)ccc1F	0.6	.	5.0	.	.
CCCCOC(=O)C1=C(C)NC(=O)NC1c1cccc([N+](=O)[O-])c1 (stereo unspecified)	-0.1	24.2	-1.2	-3.7	-4.1
O=C(Nc1ccccc1C(=O)O)c1cccc(NC(=O)c2ccccc2Cl)c1	-0.2	17.1	1.2	5.5	64.1*
C=CCNC(=O)Nc1cc(Cl)ccc1OC	-12.5	38.4*	0.7	-4.1	-8.5
Cc1ccc(C(=S)N2CCN(Cc3ccccc3)CC2)s1	-32.0	50.0*	-0.3	3.9	-8.6
S=C(NCC1CCCO1)Nc1ccc(Nc2ccccc2)cc1 (stereo unspecified)	-3.6	40.0*	0.8	-1.4	-8.5
COc1cc(NC(=O)c2cccc(Cl)c2Cl)ccc1NC(=O)c1cc2ccccc2o1	1.5	.	2.0	.	.
CCOC(=O)C1(CC2CC2)CCN(Cc2cn(C)c3ccccc23)CC1	-12.6	30.3*	-0.8	-2.5	-10.5
CCC(CC)NC(=O)CN1CCN(S(=O)(=O)c2ccc(Br)s2)CC1	0.2	-4.2	-0.8	1.9	50.2*
COc1cc(Cl)c(NS(=O)(=O)c2ccc(-c3coc(C)n3)cc2)c(OC)c1	16.0	.	-0.1	.	.
SMILES	D2 PAM-1	D2 antag	D2 ag-1	D2 ag-2	D2 PAM-2
O=C(c1noc2c1CCCCC2)N1CCN(c2cccc(C(F)(F)F)c2)CC1	6.0	.	-0.8	.	.
CCOC(=O)c1c(NC(=O)COC(=O)CNC(=O)c2ccc(Cl)cc2Cl)sc(C(=O)N(C)C)c1C	32.2*	8.8	-1.1	-0.9	-5.2
CCCn1c2ccccc2c2cnn(CC(=O)NCCc3ccc(C)cc3)c(=O)c21	-1.9	.	-1.2	.	.
Cc1cccc(OCCN2CCOCC2)c1C	-12.1	41.1*	23.8	-0.9	-0.5
CN1CCCC(CN2c3ccccc3Sc3ccccc32)C1 (stereo unspecified)	.	.	.	-0.5	-32.3
O=C(CS(=O)c1ccc(C(F)(F)F)cc1[N+](=O)[O-])Oc1ccccc1 (stereo unspecified)	32.9*	-10.3	0.8	4.6	21.3
OCCC1CN(CCCc2ccccc2)CCN1CCc1ccccc1 (stereo unspecified)	3.0	-16.1	-0.7	3.3	-22.7
O=C(CSCC(=O)NC1CC1)Nc1ccc2ccccc2c1	-20.5	34.7*	0.8	-0.3	-29.5
CN(Cc1ccccc1)S(=O)(=O)c1nnc(NC(=O)c2ccccc2Cl)s1	2.4	.	0.0	.	.
Cc1ccc(/C=C/C(=O)Nc2ncc(C)s2)o1	7.8	-3.9	-0.2	9.8	25.3
Fc1ccccc1OCCCN1CCOCC1	2.2	31.1*	0.5	-2.2	-9.6
O/N=C1/CCc2nonc2/C1=N/O	1.5	39.1*	0.1	9.8	-11.5
Cc1cc(C)c2c(n1)sc1c(=O)n(-c3ccccc3C(F)(F)F)nnc12	15.8	.	-1.1	.	.
COc1ccccc1CN1C(=O)[C@@H]2C(CCC(N)=O)NC3(C(=O)Nc4c3ccc(Cl)c4C)[C@@H]2C1=O (stereo partly specified)	32.4*	-2.8	0.2	-1.4	-0.5
COc1cc(NS(=O)(=O)c2ccc(NC(=O)/C=C/c3ccc([N+](=O)[O-])cc3)cc2)ncn1	8.5	-3.7	0.0	-5.3	101.6*
O=C(Nc1ccc(O)cc1)c1ccccc1OCc1ccccc1	13.9	-0.2	0.6	2.1	0.1
Cc1cc(C)cc(NC(=O)CCC(=O)Nc2nnc(C(C)C)s2)c1	-20.8	33.2*	0.1	-4.2	-28.1
Cc1cc(N2CCN(C)CC2)nc2ccc(NC(=S)NCCN3CCc4ccccc4C3)cc12	-25.0	14.5	-0.8	-0.4	-20.4
CN(Cc1ccccc1)C(=O)c1ccc(NC(=O)c2ccccc2)cc1	36.9*	-16.8	-0.1	-1.8	-10.6
S=c1[nH]c(-c2ccccc2)cn1/N=C/c1cccc2ccccc12	-13.9	33.0*	0.2	-16.1	-29.8
COCCCn1c(=O)c2sccc2n2c(CCCC(=O)Nc3cc(C)cc(C)c3)nnc12	3.5	.	-0.5	.	.
CCOC(=O)c1[nH]c(C)c(CCC(=O)Nc2ccccc2OCC)c1C	7.1	.	0.5	.	.
Cc1ccc(-n2c(CNc3ccc(F)cc3)nnc2SCC(=O)N2CCCC2)cc1	7.4	30.1*	0.7	-2.8	-19.5
Cc1ccc(NC(=O)C2(c3cccs3)CCOCC2)cc1Cl	.	.	-1.3	.	.
Cc1c(C(=O)N2CC3(CC(c4cccc(NC(=O)[C@H]5CCC(=O)N5)c4)=NO3)C[C@@H]2C(N)=O)cc([N+](=O)[O-])cc1[N+](=O)[O-] (stereo partly specified)	0.9	-10.0	0.0	7.5	74.3*
